According to PubChem BioAssay (NCI):
About 83,000 compounds went through this panel and 20% of them were active in at least one assay; those are over-represented in the sample as a whole.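 Each cell line was grown in a 96-well plate and treated with one concentration of compound for 48 hours. Values below 10 were considered active.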 A number with no mark means an inactive call.

These compounds were tested on SK-OV-3 ovarian (assay: NCI-60 one-dose screen, 48 h (100 = growth as untreated, 0 = no growth, -100 = all killed)). Conditions: 10 µM unless noted.

Row | SMILES | growth [%]
1 | Clc1ccc(/C=C/c2nc(Nc3ccc(Cl)cc3)c3ccccc3n2)cc1 | 96.6
2 | C=C1C(=O)O[C@H]2[C@H]1CC/C(COC(=O)/C=C\C(=O)NCc1ccc(Cn3c(=O)sn(CCCC)c3=O)cc1)=C\CC[C@@]1(C)O[C@@H]21 | 55.7
3 | C=C1C(=O)O[C@H]2[C@H]1CC/C(C(=O)NCCCCCCCCNC(=O)/C1=C/CC[C@@]3(C)O[C@H]3[C@H]3OC(=O)C(=C)[C@@H]3CC1)=C\CC[C@@]1(C)O[C@@H]21 | 93.5
4 | Cc1nc(Nc2ccc(N)cc2)c2ccccc2n1 | 113
5 | OC(COc1cccc2ccccc12)CN1CCN(c2ccccc2)CC1 (configuration not stated) | 93.7
6 | C=C1C(=O)O[C@H]2[C@H]1CC/C(COC(=O)/C=C\C(=O)NCc1ccc(Cn3c(=O)sn(-c4ccc(OC)cc4)c3=O)cc1)=C\CC[C@@]1(C)O[C@@H]21 | 61.4
7 | CC(C)(C)OC(=O)N1Cc2cc3ccccc3nc2C1CO (configuration not stated) | 119
8 | NC(=Nc1ccc(N)cc1)C(N)=Nc1ccc(N)cc1 | 126
9 | Clc1ccc(-c2nc(NCCc3ccccc3)nc3c(NCCc4ccccc4)cnn23)cc1 | 75.8
10 | C=C1C(=O)O[C@H]2[C@H]1CC/C(COC(=O)/C=C\C(=O)NCc1ccc(Cn3c(=O)sn(-c4ccc(Cl)cc4)c3=O)cc1)=C\CC[C@@]1(C)O[C@@H]21 | 52.4
11 | CC(=O)Nc1ccc(C(=O)/C=C/c2ccccc2)cc1 | 105
12 | COc1ccc(-n2nnc(C(=O)NCCc3c[nH]c4ccc(F)cc34)c2C)cc1 | 89.8
